Assay results: PubChem BioAssay AID488969 (Vanderbilt High Throughput Screening Facility, 2010)
Over roughly 110,000 compounds, “z-score” has its median near -0.1; the highest 2% begin near 2. The sample as a whole holds a higher share of the highest values than the screen did. Activity calls are given as the source filed them.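 How the source made its calls: active means z-score in the third read window above 3 or below -3; inactive means the rest.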

The compounds below were run against Metabotropic glutamate receptor 8 (Rattus norvegicus) (UniProt P70579) (assay: mGluR8 Gi/Go-coupled signaling modulation – cell-based, rat, thallium flux, HTS, primary screen (AID 488969)). Conditions: HEK293 rat mGluR8, GIRK (G protein-gated inwardly rectifying potassium channel) thallium flux, FluoZin2; at 10 µM; stronger effect = higher value; submaximal glutamate (EC20) added with thallium.
Chain of Metabotropic glutamate receptor 8 (Rattus norvegicus) (P70579 whole entry, looked up): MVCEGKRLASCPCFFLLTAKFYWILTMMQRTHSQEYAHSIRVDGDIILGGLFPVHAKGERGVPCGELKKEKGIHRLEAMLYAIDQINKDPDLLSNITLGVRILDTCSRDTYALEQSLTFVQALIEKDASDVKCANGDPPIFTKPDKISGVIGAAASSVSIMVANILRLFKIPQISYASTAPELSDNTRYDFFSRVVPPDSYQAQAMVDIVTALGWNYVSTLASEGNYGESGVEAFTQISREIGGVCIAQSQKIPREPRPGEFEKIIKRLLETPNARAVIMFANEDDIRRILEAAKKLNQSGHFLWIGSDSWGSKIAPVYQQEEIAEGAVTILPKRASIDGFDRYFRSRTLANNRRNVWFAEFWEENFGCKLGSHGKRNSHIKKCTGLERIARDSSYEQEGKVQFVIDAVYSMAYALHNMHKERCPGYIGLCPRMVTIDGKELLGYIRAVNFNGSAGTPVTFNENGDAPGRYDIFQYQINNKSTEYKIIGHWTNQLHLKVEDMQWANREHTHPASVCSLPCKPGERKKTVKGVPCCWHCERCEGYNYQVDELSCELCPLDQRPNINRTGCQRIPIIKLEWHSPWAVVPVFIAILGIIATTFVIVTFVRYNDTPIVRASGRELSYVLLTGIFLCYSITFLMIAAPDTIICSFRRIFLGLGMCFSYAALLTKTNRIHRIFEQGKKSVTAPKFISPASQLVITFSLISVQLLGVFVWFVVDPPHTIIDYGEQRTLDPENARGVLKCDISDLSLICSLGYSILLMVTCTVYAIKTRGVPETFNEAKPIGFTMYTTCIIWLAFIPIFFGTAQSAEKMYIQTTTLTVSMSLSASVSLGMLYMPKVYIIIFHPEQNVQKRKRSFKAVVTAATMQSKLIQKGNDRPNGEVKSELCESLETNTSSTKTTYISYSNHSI

SMILES	z-score
CC1=CC(c2ccccc2)NC(=S)N1 (stereo not given)	-0.113
C1=C(CCNc2nnnn2-c2ccccc2)CCCC1	-0.26
O=C(NNS(=O)(=O)c1ccccc1F)c1cccc(S(=O)(=O)N2CCOCC2)c1	10.4 (active)
Nc1cc2c(cc1C(=O)c1ccccc1)OCCO2	0.199
CCCNc1nc(N2CCOCC2)nc(N2CCOCC2)n1	-0.0765
CCOc1ccc(-c2nnc(NC(=O)CCCOc3cccc(C)c3)o2)cc1	3.62 (active)
O=c1c2ccccc2nc(SCc2nnc(-c3ccccc3)o2)n1-c1ccc(F)cc1F	-0.56
CCc1ccc2nc(NC(=O)CSCc3c(C)noc3C)sc2c1	-0.0333
O=C(NCCN1CCN(Cc2ccccc2)CC1)c1cc2c(=O)[nH]c3ccccc3c2s1	2.15
O=C(/C=C/c1cccc2ccccc12)NCCC1=CCCCC1	-0.101
Cc1ccccc1NC(=S)NNC(=O)c1csc2c1CCC(C)C2 (stereo not given)	8.84 (active)
O=S(=O)(NCCOc1cccc2cccnc12)c1ccc(F)cc1	-0.153
CN(C(=O)c1ccccn1)c1nnc(-c2ccccn2)s1	2.29
COc1cc(C(=S)N2CCCC2)ccc1O	0.115
Cn1ccc(C(=O)N2CCCc3ccccc32)n1	-0.0997
COc1cc(OC)c(NC(=O)CCNC(=O)Cn2ccc3ccccc3c2=O)cc1Cl	-0.293
c1ccc(-n2ncc3c(N4CCCCC4)ncnc32)cc1	-0.259
COc1ccc(-c2cc(CNC(=O)CCl)on2)cc1	-0.113
Cc1ccc(C(=O)OCC(=O)Nc2sc3c(c2C#N)CCC3)cc1	-0.0585
Cc1c(C(=O)NCc2ccccc2)oc2ccc(S(=O)(=O)N3CCC4(CC3)OCCO4)cc12	-0.293
O=C(NCC1CCCO1)C1CCN(S(=O)(=O)c2cccc3nonc23)CC1 (stereo not given)	0.153
COc1cccc(C(=O)NC(=S)Nc2ccc3c4c(cccc24)CC3)c1	2.83
C/C(=N\NC(=O)c1c(Cl)c(C)nn1C)c1ccc(NC(=O)COc2ccc(Cl)cc2C)cc1	0.132
C/C(=N\NC(=S)Nc1cccc(C)c1)c1ccccc1	5.36 (active)
COc1ccc2c(Cl)c(C(=O)NCCCn3ccnc3)sc2c1	-0.0695
CC(/C=N/NC(=O)c1cc(-c2ccc(Cl)cc2)nc2ccccc12)=C\c1ccco1	0.0726
CNc1c([N+](=O)[O-])cnn1-c1ccc(Cl)cc1Cl	-0.197
O=C(COc1ccc(Cl)cc1Cl)Nc1noc2ccccc12	12.9 (active)

SMILES	z-score
S=C(Nc1ccc(Cl)cc1)N1CCCCC1	-0.262
CS(=O)(=O)N1CCN(c2ccccc2NC(=O)c2cccc3ccccc23)CC1	-0.227
COc1cc(NC2=Nc3cccc4cccc2c34)cc(OC)c1OC	-0.385
c1coc(CN(Cc2ccco2)c2ncnc3c2oc2ccccc23)c1	-2.18
Cc1c(CCOC(=O)CC23CC4CC(CC(C4)C2)C3)sc[n+]1CC(=O)c1ccc(Br)cc1	0.0917
CC(C)OCCCNC(=O)c1ccc(Br)cc1	0.954
S=c1[nH]nc(CSc2nc3ccccc3s2)n1C1CCCCC1	14.9 (active)
N=C(CC1CC(=O)NC(=O)C1)C1=C(O)CCCC1=O	2.31
CCOC(=O)c1c(C)n(C)c2ccc(O)c(CN(CC)CC)c12	-2.05
CCOC(=O)C1CCCN(C(=O)c2sc3nc(C)nc(N(CC)CC)c3c2C)C1 (stereo not given)	-0.328
Cc1ccc(N=Nc2c(C)[nH][nH]c2=O)c(C)c1	0.772
CCCCOC(=O)c1ccc(NC(=O)c2nn(C)cc2Br)cc1	-0.112
O=C(NC(=S)Nc1ccc(N2CCOCC2)cc1)c1ccco1	3.46 (active)
CC(C)(C)NC(=O)CN1CCC(O)(c2ccccc2)CC1	-0.263
CN(C)CCCNC(=O)c1ccc(-c2nc(-c3ccc(Cl)cc3)cs2)cc1	3.28 (active)
Cc1ccc(S(=O)(=O)NC(Cc2c[nH]c3ccccc23)C(=O)O)cc1 (stereo not given)	-0.0187
S=c1[nH]nc(-c2ccco2)n1/N=C/c1cccs1	-0.0217
CNC(=O)CN1C(=O)CSc2ncccc21	0.227
CC(C)c1nc(C#N)c(NCCCn2ccnc2)o1	0.481
COc1ccc(C(C(=O)NC(C)(C)C)N(C(=O)CNC(=O)c2cccs2)c2ccc(C(C)C)cc2)cc1OC (stereo not given)	-0.16
CC1=CC(C)(C)Nc2ccc(OC(=O)CN3C(=O)C4CCCCC4C3=O)cc21 (stereo not given)	1.08
C=CCNC(=O)c1ccc(-c2nc(-c3ccc(Cl)c(Cl)c3)cs2)cc1	-0.148
CCC(C)(C)n1nnnc1CN1CCN(c2nc3cc(OC)ccc3cc2C#N)CC1	-1.2
COc1ccc2c(C(=O)CN3CC(C)OC(C)C3)c[nH]c2c1 (stereo not given)	-0.0527
N#Cc1ccc(-c2ccc(OCC(O)Cn3nnc4ccccc43)cc2)cc1 (stereo not given)	-0.106
COC(=O)Nc1snnc1C	-0.189
O=C(NCCCN1CCCCC1)c1ccc2c(c1)NC(=O)C(N1CCCCC1)S2 (stereo not given)	0.905
